Data on 10 molecules can be found in publication PMC5540273 (PLoS ONE, 2017).

Test systems include FYN; GAK; GRK1; GRK4; GRK7; GSK3A; GSK3B.
Common to all, as to settings: concentration: 1 μM, replicates: in singlicate; n = 1
The test system of a further experiment is T1, GCN2(Kin.Dom.2,S808G).
T1 construct: gene EIF2AK4

The test system of another experiment is T2, GRK2.
T2 construct: gene ADRBK1

The next experiment concerns T3, GRK3.
T3 construct: gene ADRBK2
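Further: KINOMEscan kinase panel screen.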

With `COc1cc(Nc2nccc(N3CCC(NC(=O)c4cc5ccccc5s4)C3)n2)cc(OC)c1OC` (stereo not shown) [GSK1379760], the “%Inh” value in the experiment on FYN is 8%; in the experiment with GAK it was 27%; in the experiment on GCN2(Kin.Dom.2,S808G), 4%; in the experiment on GRK1 it was 0%; in the experiment on GRK2, 0%; with GRK3 it was 17%. Also, the “%Inh” value with GRK4 came to 19%; in the experiment with GRK7, 0%; in the experiment with GSK3A it was 0%; with GSK3B, 4%.

On to `O=c1[nH]cc(-c2ccc(N3CCOCC3)cc2)c2sc(-c3cn[nH]c3)cc12` [GSK2276055], for which the “%Inh” value is 31% with FYN; 34% in the experiment on GAK; 0% in the experiment with GCN2(Kin.Dom.2,S808G); 14% in the experiment with GRK1; 9% with GRK2; 0% in the experiment with GRK3. The “%Inh” value stood at 0% in the experiment with GRK4, 0% in the experiment on GRK7, 97.7% in the experiment with GSK3A and 77% in the experiment with GSK3B.

Take `COc1ccc(-c2coc3ccc(-c4nnc(SCc5ccc(OC)c(C(F)(F)F)c5)o4)cc23)cc1`: the “%Inh” value in the experiment on FYN came out at 3%; with GAK it was 10%; with GCN2(Kin.Dom.2,S808G), 0%; in the experiment on GRK1, 19%; in the experiment with GRK2 it was 0%; in the experiment on GRK3, 0%. The “%Inh” value with GRK4 is given as 0%; in the experiment with GRK7, 21%; in the experiment with GSK3A, 25%; in the experiment on GSK3B, 4%.

On to `COc1ccc(Nc2nccc(NCCNC(=O)c3cc4ccccc4s3)n2)cc1` [GSK1379896], for which the “%Inh” value in the experiment on FYN is 33%; with GAK it was 42%; in the experiment on GCN2(Kin.Dom.2,S808G), 3%; in the experiment on GRK1 it was 6%; with GRK2, 3%; in the experiment with GRK3 it was 0%. The “%Inh” value with GRK4 amounted to 0%; with GRK7, 0%; in the experiment with GSK3A, 7%; in the experiment with GSK3B it was 13%.

Regarding `COc1cccc(NC(=O)NC2CCN(c3ccnc(Nc4cc(OC)c(OC)c(OC)c4)n3)C2)c1` (stereo not shown) [GSK1379763], the “%Inh” value is 42% in the experiment on FYN; 31% in the experiment on GAK; 4% in the experiment with GCN2(Kin.Dom.2,S808G); 0% with GRK1; 0% in the experiment on GRK2; 15% with GRK3. Further, the “%Inh” value with GRK4 is on record as 0%; in the experiment on GRK7, 0%; with GSK3A, 0%; with GSK3B it was 45%.

Consider `COc1cc(Nc2nccc(N3CCC(NC(=O)Nc4cccc(C(C)=O)c4)C3)n2)cc(OC)c1OC` (stereo not shown) [GSK1379753], for which the “%Inh” value is 40% with FYN; 34% in the experiment with GAK; 0% in the experiment with GCN2(Kin.Dom.2,S808G); 2% in the experiment on GRK1; 0% in the experiment on GRK2; 16% in the experiment with GRK3. Further, the “%Inh” value was 0% with GRK4, 0% with GRK7, 0% in the experiment on GSK3A and 1% in the experiment with GSK3B.

As to `O=C(NC1CCN(c2ccnc(Nc3ccc(F)cc3)n2)C1)c1cc2ccccc2s1` (stereo not shown) [GSK1379716], the “%Inh” value in the experiment with FYN came out at 26%; in the experiment with GAK it was 13%; in the experiment with GCN2(Kin.Dom.2,S808G), 7%; in the experiment with GRK1, 3%; with GRK2 it was 14%; with GRK3 it was 33%. Also, the “%Inh” value amounted to 0% in the experiment on GRK4, 0% with GRK7, 0% in the experiment with GSK3A and 20% in the experiment with GSK3B.

For the molecule `CCS(=O)(=O)c1ccc(OC)c(Nc2nccc(-c3c(-c4cccc(NC(=O)c5c(F)cccc5F)c4)nn4ncccc34)n2)c1` [GSK326180], the “%Inh” value in the experiment on FYN is 53%; with GAK, 0%; in the experiment with GCN2(Kin.Dom.2,S808G), 8%; with GRK1, 0%; in the experiment with GRK2, 0%; with GRK3, 17%. Further, the “%Inh” value in the experiment with GRK4 is 0%; with GRK7 it was 0%; with GSK3A, 12%; in the experiment on GSK3B it was 2%.

As to `Cc1ccc(C)c(NC(=O)NC2CCN(c3ccnc(Nc4ccc(F)cc4)n3)C2)c1` (stereo not shown) [GSK1379720], the “%Inh” value came to 27% with FYN; 0% with GAK; 0% in the experiment on GCN2(Kin.Dom.2,S808G); 0% in the experiment on GRK1; 0% in the experiment on GRK2; 60% in the experiment with GRK3. In addition, the “%Inh” value in the experiment on GRK4 amounted to 7%; with GRK7 it was 0%; in the experiment on GSK3A, 0%; in the experiment with GSK3B it was 0%.

With `CC(C)(C)c1ccc2nccc(Nc3cccc(O)c3)c2c1` [GW856795], the “%Inh” value came to 71% with FYN; 62% with GAK; 15% in the experiment on GCN2(Kin.Dom.2,S808G); 9% in the experiment on GRK1; 39% with GRK2; 0% with GRK3. Besides, the “%Inh” value in the experiment with GRK4 is on record as 16%; in the experiment with GRK7 it was 17%; with GSK3A, 0%; with GSK3B, 9%.
